A selection: hits, their analogues and other compounds. The true share with any hit is near 3.2%.
MsrA inhibitor = inhibits bovine methionine sulfoxide reductase A. AID 651718. 0.75% of 360,000 active. inhibition, % at 15.5 µM. purified bovine MsrA, absorbance read-out; in the data active = inhibition above about 4.5%;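 also: 0% = vehicle wells with enzyme and 100% = reference inhibitor wells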
rCAG binder = molecules binding r(CAG) RNA repeats. AID 651821. inhibition, % at 3 µM. 1.3% of 370,000 active. r(CAG) RNA repeat, TO-PRO-1 dye displacement fluorescence;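 active = inhibition above the plate cutoff, the mean of all test compounds on that plate plus 3 SD, cut at about 35% in these data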;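 also: 0% = DMSO alone and 100% = 100 µM mitoxantrone as full dye displacement; higher means more dye released from RNA so lower well fluorescence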
PG9 binder = small molecules binding HIV-1 gp120 antibody PG9 | 0.43% of 360,000 active | inhibition, % at 6.7 µM | TR-FRET gp120-PG9 antibody binding; in the data active = inhibition above about 8.5%
sPLA2-III inh = Blocks human group III sPLA2 activity | AID 743126 | inhibition, % at 12.2 µM | QFRET BODIPY PC-A2 liposome hydrolysis, fluorescence | 0.56% of 370,000 active;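 active = inhibition above mean plus 3 SD of compounds lying within the high and low control bounds, cut at about 19% in these data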;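 also: 0% = median of test compound wells and 100% = no enzyme DMSO wells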
Target sequence (Q9NZ20 whole entry, looked up): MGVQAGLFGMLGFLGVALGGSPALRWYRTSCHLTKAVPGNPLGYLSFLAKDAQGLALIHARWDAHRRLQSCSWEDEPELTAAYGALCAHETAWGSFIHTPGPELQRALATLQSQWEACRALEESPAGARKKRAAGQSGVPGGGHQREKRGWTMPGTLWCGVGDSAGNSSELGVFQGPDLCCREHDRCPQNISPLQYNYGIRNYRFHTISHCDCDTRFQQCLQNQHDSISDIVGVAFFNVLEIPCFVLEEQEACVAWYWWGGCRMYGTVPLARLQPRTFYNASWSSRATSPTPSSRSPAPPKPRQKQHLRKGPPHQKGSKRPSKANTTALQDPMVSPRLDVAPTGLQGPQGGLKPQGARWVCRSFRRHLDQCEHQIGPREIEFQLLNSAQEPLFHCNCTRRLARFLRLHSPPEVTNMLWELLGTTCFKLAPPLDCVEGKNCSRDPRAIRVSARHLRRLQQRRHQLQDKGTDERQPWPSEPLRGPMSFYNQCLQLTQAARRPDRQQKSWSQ
bovine MsrA act = activators of bovine methionine sulfoxide reductase A. activation, % at 10.6 µM. purified bovine MsrA, absorbance read-out. 0.3% of 360,000 active. AID 602163; in the data active = activation above about 7.5%;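 also: 0% = vehicle and 100% = reference activator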
sPLA2 confirm = human GIII-sPLA2 inhibition, confirmation; shares compounds with sPLA2-III inh; recombinant hGIII-sPLA2, BODIPY PC-A2 QFRET fluorescence; inhibition, % at 12.2 µM; 34% of 2,000 active; AID 743280;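 active = mean inhibition across triplicates above the hit cutoff set in the earlier primary screen, cut at about 19% in these data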;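 also: 0% = enzyme with DMSO and 100% = DMSO wells lacking enzyme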
535nm interf = 535nm fluorescence interference, HGIII-sPLA2 counter-screen; shares compounds with sPLA2-III inh; BODIPY FL product fluorescence interference, QFRET; inhibition, % at 12.2 µM; 8.5% of 2,000 active;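 active = average inhibition above the solvent-only control mean plus 3 SD, cut at about 6% in these data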;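 also: 0% = DMSO with substrate plus product and 100% = DMSO with substrate alone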
535nm interf DR = counter-screen for HGIII-sPLA2 inhibitors: 535nm fluorescence interference, dose response. BODIPY FL product fluorescence interference, cell-free. 240 tested, under 10 active. AID 743455. shares compounds with sPLA2-III inh. IC50, µM;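 active = IC50 at or below 10 µM; inactive = IC50 above 10 µM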
Active calls of the source: *; x = no result given.

SMILES	MsrA inhibitor	rCAG binder	PG9 binder	sPLA2-III inh	bovine MsrA act	sPLA2 confirm	535nm interf	others
Cc1nn(C)cc1-c1n[nH]c(=S)n1-c1ccc(F)cc1	1	-3	0	29*	0	4	-3
C=CCNC(=S)NNC(=O)c1cccn(Cc2ccc(Cl)cc2Cl)c1=O	1	3	-1	26*	0	22*	1
O=C(NNC(=S)NC(=O)c1cccs1)c1ccc(NC(=O)c2ccccc2)cc1	5	34	0	21*	6	41*	-34	535nm interf DR=>122
COc1cc(/C=C(\C#N)c2nc3ccccc3[nH]2)ccc1OC(=O)c1ccco1	4	21	-2	-16	-6	x	x
CCCCNC(=O)CCn1c(=O)c2ccccc2n(CC(=O)NCCc2ccc(OC)c(OC)c2)c1=O	0	-5	0	21*	-8	-7	-15
C=CCN(CC#Cc1ccc(C(F)(F)F)cc1)Cc1ccc(OC)cc1OC	x	3	x	12	x	x	x
COc1ccc(NC(=O)CSc2ccc(-c3ccccn3)nn2)cc1OC	0	-2	0	19*	-2	-1	-27
CCN(CC)C(=O)CC[C@H]1CC[C@]2(CCCN(CC3CC3)C2)O1	x	3	x	5	x	x	x
Cc1ccn(C(=O)c2ccc(NC(=O)CC(C)C)cc2)n1	0	0	-1	19*	-11	3	-1
Oc1ccc(Br)cc1/C=N/NC(=S)NCCc1ccccc1	0	31	1	26*	-2	24*	5
CCC(Oc1ccccc1)C(=O)Nc1ccc(S(=O)(=O)Nc2ncccn2)cc1 (stereo not given)	-1	6	-2	-6	-2	x	x
Cc1ccc(-c2cn(-c3ccccc3F)c(=S)[nH]2)cc1	1	6	0	27*	0	24*	4
Cc1cc(C(=O)NNC(=S)NC(=O)/C=C/c2ccccc2Cl)n[nH]1	2	22	0	26*	-8	42*	-4	535nm interf DR=>122
COc1ccc(C(C(=O)N(C)C2CCCC2)N(Cc2ccc(F)cc2)C(=O)c2cc(C)[nH]n2)cc1OC (stereo not given)	x	-2	x	-4	x	x	x
CC(=O)Nc1ccccc1NC(=O)c1cccc2ccccc12	0	-5	-1	22*	-2	-1	-3
C=CCN1[C@@H](Cc2ccccc2)COc2cccc(F)c2S1(=O)=O	x	1	x	3	x	x	x
COc1ccc(NC(=O)NNC(=O)c2cc3ccccc3cc2O)cc1	1	23	-1	22*	-5	23*	2
O=Cc1ccc(-c2cccs2)s1	2	0	-6	-5	-4	x	x
CN1CC=C(c2ccccc2)N(c2ccc(Cl)cc2)C1=O	x	4	x	-10	x	x	x
Cc1ccc(/C=N/n2c(-c3ccco3)n[nH]c2=S)cc1	2	8	1	22*	2	12	-1
CCOc1cc(NC(=S)NCc2ccco2)c(OCC)cc1NC(=O)CC(C)C	1	-7	1	20*	-2	11	-4
Cc1ccccc1-n1nc(C(=O)c2cccs2)cc(-c2nc3ccccc3[nH]2)c1=N	1	5	-1	23*	-9	19	7.4*
O=C(N/N=C/c1ccncc1)c1cc([N+](=O)[O-])cc([N+](=O)[O-])c1O	2	33	0	20*	-2	14	0
CC(C)c1nc2c(c(=O)c3ccccc3n2C)c(=O)n1-c1ccc(F)cc1	0	0	0	24*	-4	1	-16
CCn1c(-c2cccc(Br)c2)n[nH]c1=S	0	-2	2	23*	-7	34*	-3	535nm interf DR=>122
SMILES	MsrA inhibitor	rCAG binder	PG9 binder	sPLA2-III inh	bovine MsrA act	sPLA2 confirm	535nm interf	others
Cc1ccc(C=Nn2c(-c3n[nH]c4c3CCC4)n[nH]c2=S)s1	x	15	x	13	x	x	x
Cc1ccc(/C=C(\NC(=O)c2ccccc2)C(=O)N2CCCCC2)cc1	-1	-9	-2	-6	-5	x	x
COC(=O)c1ccc(NC(=O)CSc2nc3[nH]ncc3c(=O)[nH]2)cc1	1	0	1	6	-1	x	x
N#CC(C#N)=c1ccc2c(c1)NC1(CCCCC1)N=2	2	4	-72	38*	-2	61*	18*
O=C(O)c1cccc(S(=O)(=O)N(Cc2ccccc2)c2ccccc2)c1	0	12	-1	-8	0	x	x
O=C(c1ccccc1NS(=O)(=O)c1ccc(F)cc1F)N1CCCCC1	-1	4	1	-4	1	x	x
COC(=O)c1ccc(COc2ccccc2/C=C(\C#N)C(=O)NC(C)C)cc1	2	-1	-1	14	-5	x	x
CC(=O)c1ccc2c3c(ccc([N+](=O)[O-])c13)CC2	2	0	1	8	-3	x	x
Cc1cc(NS(=O)(=O)C2CCN(C(=O)Cc3ccc(Cl)c(Cl)c3)CC2)no1	x	9	x	-7	x	x	x
Cc1cccc(-c2cccc3c4c([nH]c23)[C@@H]2C[C@H](N(C)C(=O)Nc3ccccc3)[C@H]([C@H](C)O)CN2CC4)c1	x	6	x	-1	x	x	x
O=C(c1ccncc1)N1CC[C@H]2[C@H](CCCN2Cc2ccccc2)C1	x	-1	x	1	x	x	x
CCCCC(=O)Nc1ccc(C(=O)NNC(=S)NC(=O)c2cccs2)cc1	3	28	-3	24*	0	28*	-28	535nm interf DR=>122
O=C(NN1CCOCC1)c1cccc2ccccc12	0	-2	0	21*	-2	5	-7
O=C(c1ccccc1)N1CC[C@H]2[C@H](CCCN2Cc2ccccc2)C1	x	8	x	1	x	x	x
COC(=O)c1sccc1NC(=O)CSc1ccccc1NS(=O)(=O)c1ccc(Cl)cc1	0	32	1	-78	-2	x	x
COc1ccccc1C(=O)COC(=O)c1cc(=O)[nH]c2ccccc12	1	0	5	6	-1	x	x
O=C(CN1C(=O)C2(OCCCO2)c2ccccc21)NCc1ccc2ccccc2c1	x	4	x	-15	x	x	x
COc1cc(CNn2c(C)n[nH]c2=S)cc(Cl)c1OCC(=O)NC(C)(C)C	0	0	0	29*	0	25*	-4
Cc1cccc2c1N(CCCOc1ccccc1)C(=O)C2=O	-1	3	2	21*	-10	18	-4
COC(=O)C1=C(C)NC(C)=C(C(=O)OC)C1c1ccccn1	1	-5	0	22*	-5	3	-5
CCOc1ccc(N(CC(=O)Nc2c(C)n(C)n(-c3ccccc3)c2=O)S(=O)(=O)c2cccs2)cc1	x	0	x	-4	x	x	x
CCOC(=O)c1cc(CC)sc1/N=C/C1=C(O)CC(C)(C)CC1=O	0	-3	-1	23*	-2	11	-2
